# According to the supplement of paper PMC4709259:
# Structures can show the parent of a compound that is named as a salt. ± gives the standard deviation.
# Key:
# [1] = tested on: Jurkat; assay: mean cell size (FSC-A) relative to DMSO control (fraction of control); higher = larger cells; conditions: 48 h
# Outline: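 Jurkat cells seeded at 600 cells/µl were incubated 1 h, then exposed for 48h to the Enzo Screen-Well FDA Approved Drug Library v2.0 at 25µM in 0.9% (v/v) final DMSO. Drugs that cut counts below 20% of controls were diluted 10-fold and retested, down to 25nM. Cell count and mean cell size (forward scatter area) were read on an Accuri C6 flow cytometer, relative to solvent-only controls. Plates held 6-12 controls; values are means of 3 biological replicates.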
# [2] = tested on: Jurkat; assay: cell count relative to DMSO control (fraction of control); higher = more cells (less growth inhibition); conditions: 48 h
Compound,mean cell size [1],cell count [2]
NCCS [Cysteamine·HCl] (concentration: 25 µM),0.957 ± 0.034,0.513 ± 0.13
CC(=O)OC(C)C[N+](C)(C)C (configuration not stated) [Methacholine Chloride] (concentration: 25 µM),1.05 ± 0.022,0.921 ± 0.049
Nc1cccc2c1CN(C1CCC(=O)NC1=O)C2=O (configuration not stated) [Lenalidomide] (concentration: 25 µM),0.951 ± 0.021,1.03 ± 0.11
NC[C@@H]1O[C@H](O[C@H]2[C@@H](O)[C@H](O[C@@H]3[C@@H](O)[C@H](N)C[C@H](N)[C@H]3O[C@H]3O[C@H](CO)[C@@H](O)[C@H](O)[C@H]3N)O[C@@H]2CO)[C@H](N)[C@@H](O)[C@@H]1O [Paromomycin Sulfate] (concentration: 25 µM),0.949 ± 0.012,0.773 ± 0.041
N=C(N)N/N=C/c1c(Cl)cccc1Cl [Guanabenz Acetate] (concentration: 25 µM),0.988 ± 0.044,0.34 ± 0.13
CCC1(c2ccccc2)C(=O)NCNC1=O [Primidone] (concentration: 25 µM),1 ± 0.021,0.618 ± 0.18
CN1CC2c3ccccc3Oc3ccc(Cl)cc3C2C1 (configuration not stated) [Asenapine Maleate] (concentration: 25 µM),0.938 ± 0.019,0.935 ± 0.16
COc1ccccc1OCCNCC(O)COc1cccc2[nH]c3ccccc3c12 (configuration not stated) [Carvedilol] (concentration: 25 µM),1.01 ± 0.014,0.39 ± 0.034
COCC1=C(C(=O)OC(C)OC(=O)OC(C)C)N2C(=O)[C@@H](NC(=O)/C(=N\OC)c3csc(N)n3)[C@H]2SC1 (some centres not stated) [Cefpodoxime Proxetil] (concentration: 25 µM),0.94 ± 0.021,0.872 ± 0.045
OCc1cc(C(O)CNCCCCCCOCCCCc2ccccc2)ccc1O (configuration not stated) [Salmeterol] (concentration: 25 µM),0.927 ± 0.023,0.669 ± 0.042
O=C1CCc2ccc(OCCCCN3CCN(c4cccc(Cl)c4Cl)CC3)cc2N1 [Aripiprazole] (concentration: 25 µM),1.02 ± 0.037,0.89 ± 0.092
CC(=O)O[C@]1(C(C)=O)CC[C@H]2[C@@H]3C=C(C)C4=CC(=O)CC[C@]4(C)[C@H]3CC[C@@]21C [Megestrol Acetate] (concentration: 25 µM),0.9825 ± 0.0053,0.704 ± 0.059
CC(C)Cn1cnc2c(N)nc3ccccc3c21 [Imiquimod] (concentration: 25 µM),0.936 ± 0.018,0.44 ± 0.15
Nc1ncn([C@H]2C[C@H](O)[C@@H](CO)O2)c(=O)n1 [Decitabine] (concentration: 2.5 µM),1 ± 0.018,0.363 ± 0.035
CC(C)(C(=O)c1cccnc1)c1cccnc1 [Metyrapone] (concentration: 25 µM),1.04 ± 0.058,0.924 ± 0.079
Nc1ccc(S(=O)(=O)c2ccc(N)cc2)cc1 [Dapsone] (concentration: 25 µM),0.9573 ± 0.0072,0.976 ± 0.1
Clc1ccc(CO/N=C(\Cn2ccnc2)c2ccc(Cl)cc2Cl)c(Cl)c1 [Oxiconazole Nitrate] (concentration: 25 µM),0.933 ± 0.016,0.87 ± 0.18
CC(=O)O[C@H]1C(=O)[C@@]2(C)[C@H]([C@H](OC(=O)c3ccccc3)[C@]3(O)C[C@H](OC(=O)[C@H](O)[C@@H](NC(=O)c4ccccc4)c4ccccc4)C(C)=C1C3(C)C)[C@]1(OC(C)=O)CO[C@@H]1C[C@@H]2O [Paclitaxel (Taxol)] (concentration: 25 nM),1.07 ± 0.022,0.4 ± 0.048
COc1ccc(O)cc1 [Mequinol] (concentration: 25 µM),1.15 ± 0.034,0.863 ± 0.063
COC(=O)C1=C(C)NC(C)=C(C(=O)OC)C1c1ccccc1[N+](=O)[O-] [Nifedipine] (concentration: 2.5 µM),1.02 ± 0.036,0.92 ± 0.1
C[C@]12C=CC(=O)N[C@@H]1CC[C@@H]1[C@@H]2CC[C@]2(C)[C@@H](C(=O)Nc3cc(C(F)(F)F)ccc3C(F)(F)F)CC[C@@H]12 [Dutasteride] (concentration: 25 µM),0.983 ± 0.052,0.636 ± 0.17
O=NN(CCCl)C(=O)NC1CCCCC1 [Lomustine] (concentration: 25 µM),1.19 ± 0.07,0.287 ± 0.11
NC[C@H](O)c1ccc(O)c(O)c1 [Norepinephrine Bitartrate Monohydrate] (concentration: 25 µM),0.967 ± 0.024,0.658 ± 0.17
CCCc1cc(=O)[nH]c(=S)[nH]1 [Propylthiouracil] (concentration: 25 µM),1.02 ± 0.048,0.981 ± 0.1
CNS(=O)(=O)CCc1ccc2[nH]cc(C3CCN(C)CC3)c2c1 [Naratriptan·HCl] (concentration: 25 µM),0.95 ± 0.019,0.951 ± 0.065
C#C[C@]1(O)CC[C@H]2[C@@H]3CCC4=Cc5oncc5C[C@]4(C)[C@H]3CC[C@@]21C [Danazol] (concentration: 25 µM),0.995 ± 0.026,0.92 ± 0.08

Compound,mean cell size [1],cell count [2]
CN(C)CCCN1c2ccccc2Sc2ccc(Cl)cc21 [Chlorpromazine·HCl] (concentration: 2.5 µM),1.06 ± 0.017,0.631 ± 0.15
NC[C@@H]1O[C@H](O[C@H]2[C@@H](O)[C@H](O[C@@H]3[C@@H](O)[C@H](N)C[C@H](N)[C@H]3O[C@H]3O[C@H](CN)[C@@H](O)[C@H](O)[C@H]3N)O[C@@H]2CO)[C@H](N)[C@@H](O)[C@@H]1O [Neomycin Sulfate] (concentration: 25 µM),0.935 ± 0.018,0.944 ± 0.038
CCCN(CCC)S(=O)(=O)c1ccc(C(=O)O)cc1 [Probenecid] (concentration: 25 µM),0.993 ± 0.012,0.595 ± 0.13
O=C1C(=O)c2ccccc2C(O)=C1C1CCC(c2ccc(Cl)cc2)CC1 (configuration not stated) [Atovaquone] (concentration: 25 µM),0.91 ± 0.015,0.462 ± 0.039
Cc1cccc(Nc2ccncc2S(=O)(=O)NC(=O)NC(C)C)c1 [Torsemide] (concentration: 25 µM),1.01 ± 0.052,0.866 ± 0.042
C[C@]12CC[C@@H]3c4ccc(O)cc4CC[C@H]3[C@@H]1CCC2=O [Estrone] (concentration: 25 µM),0.963 ± 0.033,0.842 ± 0.094
Nc1ccn([C@@H]2O[C@H](CO)[C@@H](O)C2(F)F)c(=O)n1 [Gemcitabine·HCl] (concentration: 25 nM),1.12 ± 0.024,0.427 ± 0.09
COc1ccc2[nH]c([S@@+]([O-])Cc3ncc(C)c(OC)c3C)nc2c1 [Esomeprazole Potassium] (concentration: 25 µM),0.98 ± 0.027,0.868 ± 0.081
Clc1ccccc1C(c1ccccc1)(c1ccccc1)n1ccnc1 [Clotrimazole] (concentration: 25 µM),0.92 ± 0.04,0.591 ± 0.05
CCOC(=O)N1CCC(=C2c3ccc(Cl)cc3CCc3cccnc32)CC1 [Loratadine] (concentration: 25 µM),0.938 ± 0.034,0.367 ± 0.031
CCCCNC(=O)NS(=O)(=O)c1ccc(C)cc1 [Tolbutamide] (concentration: 25 µM),0.976 ± 0.032,0.606 ± 0.22
O=C1N=C(O)CN1N=Cc1ccc(-c2ccc([N+](=O)[O-])cc2)o1 [Dantrolene·Na] (concentration: 25 µM),1 ± 0.021,0.837 ± 0.068
CC[C@H]1OC(=O)[C@H](C)[C@@H](O[C@H]2C[C@@](C)(OC)[C@@H](O)[C@H](C)O2)[C@H](C)[C@@H](O[C@@H]2O[C@H](C)C[C@H](N(C)C)[C@H]2O)[C@](C)(O)C[C@@H](C)C(=O)[C@H](C)[C@@H](O)[C@]1(C)O [Erythromycin] (concentration: 25 µM),0.97 ± 0.038,0.871 ± 0.061
CCN(CC)C(=O)/C(C#N)=C/c1cc(O)c(O)c([N+](=O)[O-])c1 [Entacapone] (concentration: 25 µM),1.06 ± 0.055,0.519 ± 0.059
O=C(O)c1cc(/N=N/c2ccc(S(=O)(=O)Nc3ccccn3)cc2)ccc1O [Sulfasalazine] (concentration: 25 µM),0.965 ± 0.024,0.914 ± 0.11
NS(=O)(=O)c1cc2c(cc1C(F)(F)F)NC(Cc1ccccc1)NS2(=O)=O (configuration not stated) [Bendroflumethiazide] (concentration: 25 µM),0.957 ± 0.041,0.902 ± 0.08
CC[C@@H](CO)NCCN[C@@H](CC)CO [Ethambutol Dihydrochloride] (concentration: 25 µM),1.02 ± 0.064,0.721 ± 0.18
Cc1ccccc1C(=O)Nc1ccc(C(=O)N2CCCC(O)c3cc(Cl)ccc32)c(C)c1 (configuration not stated) [Tolvaptan] (concentration: 25 µM),0.951 ± 0.055,0.95 ± 0.028
Clc1ccc(CCC(Cn2ccnc2)Sc2c(Cl)cccc2Cl)cc1 (configuration not stated) [Butoconazole Nitrate] (concentration: 25 µM),0.953 ± 0.05,0.953 ± 0.094
CC1(C)O[C@@H]2C[C@H]3[C@@H]4CCC5=CC(=O)CC[C@]5(C)[C@@]4(F)[C@@H](O)C[C@]3(C)[C@]2(C(=O)CCl)O1 [Halcinonide] (concentration: 25 µM),0.914 ± 0.03,0.883 ± 0.12
CCCNC(=O)NS(=O)(=O)c1ccc(Cl)cc1 [Chlorpropamide] (concentration: 25 µM),1.04 ± 0.021,1.02 ± 0.048
CC1(C)O[C@@H]2C[C@H]3[C@@H]4CCC5=CC(=O)C=C[C@]5(C)[C@@]4(F)[C@@H](O)C[C@]3(C)[C@]2(C(=O)CO)O1 [Triamcinolone Acetonide] (concentration: 25 µM),0.997 ± 0.039,0.789 ± 0.084
CCOc1ccccc1OCCN[C@H](C)Cc1ccc(OC)c(S(N)(=O)=O)c1 [Tamsulosin·HCl] (concentration: 25 µM),0.988 ± 0.037,0.808 ± 0.079
CC(C)NCC(O)COc1cccc2[nH]ccc12 (configuration not stated) [Pindolol] (concentration: 25 µM),0.976 ± 0.065,0.644 ± 0.16
CC(C)C(=O)Nc1ccc([N+](=O)[O-])c(C(F)(F)F)c1 [Flutamide] (concentration: 25 µM),0.918 ± 0.033,0.329 ± 0.14
